High-throughput results: PubChem BioAssay, National Center for Advancing Translational Sciences (NCATS)
Rab9 prom act: qHTS Assay for Rab9 Promoter Activators; Huh7 Rab9 promoter-luciferase reporter, luminescence, 24 h; 320,000 compounds, 2.8% hits; Potency, µM (top dose mostly 9.22 µM), for the others: top-dose activation, negative = inhibition, actives largely listed as activators; AID 485297, 2010; further: % of control where 0% means no effect; nearly all actives have a fitted effect of over 60% in size
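Quantitative HTS format; Huh7 Rab9-luciferase reporter cells (1500/well) receive compound 2 h post-plating, incubate 24 h at 37 °C, then get luciferase reagent for 10 min before luminescence reading.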
p53 reactivator: qHTS assay for re-activators of p53 using a Luc reporter | H1299 p53-A138V BP100-luciferase reporter, luminescence, 24 h | Potency, µM (highest dose often 92.2 µM), inactives show at the top dose activity change, positive = activation, usual class: activators | 320,000 compounds, 0.063% hits; further: % of control where 0% means no effect; nearly all actives have a fitted effect of over 45% in size
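p53-null H1299 cells stably carrying temperature-sensitive p53-A138V and a BP100-luciferase reporter were pinned with compounds (4-point, 1:5 series) and held 24 hrs at 37 deg C. Luminescence was read 10 min after detection reagent.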
SMN2 splice enh: qHTS Assay for Enhancers of SMN2 Splice Variant Expression | HEK293 SMN2-luciferase splicing reporter, luminescence, 30-36 h | Potency, µM (highest dose often 46.1 µM), without a hit: at the top dose activity change, positive = activation, hits mostly activators | 210,000 compounds, 2.8% hits; further: % of control where 0% means no effect; nearly all actives have a fitted effect of over 55% in size
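HEK293 cells carry an SMN2 minigene-luciferase reporter in which exon 7 inclusion puts luciferase in frame. Cells were seeded at 2000 cells/well, attached for 10-12 hours, then exposed to compounds for 30-36 hours at 37C before ONE-Glo luminescence.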
ELG1 genotox: qHTS screen for small molecules that induce genotoxicity in human embryonic kidney (HEK293T) cells expressing luciferase-tagged ELG1; 330,000 compounds, 1.3% hits; Potency, µM (series often up to 46 µM), for inactives: top-dose activity change, positive = activation, usual class: activators; HEK293T ELG1-luciferase reporter, luminescence, 16 h; further: % of control where 0% means no effect; nearly all actives have a fitted effect of over 60% in size
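16 hr compound incubation (37 °C, 5% CO2) of HEK293T cells carrying luciferase-tagged ELG1; luciferase then measured by ONE-Glo luminescence after 30 min at RT.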
NPC1 promoter act: qHTS Assay for NPC1 Promoter Activators; Huh7 NPC1 promoter luciferase reporter, 24 h; Potency, µM (doses to about 9.22 µM), for inactives: at the top dose activation, actives largely listed as activators; 320,000 compounds, 2.4% hits; AID 485313, 2010; further: % of control where 0% means no effect; nearly all actives have a fitted effect of over 60% in size
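Luciferase expression driven by the NPC1 promoter was measured in stably transfected Huh7 cells after a 24 h compound incubation, using a luciferase reagent and a luminescence read.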
FLuc modulator: qHTS profiling assay for firefly luciferase inhibitor/activator using purifed enzyme and Km concentrations of substrates (counterscreen for miR-21 project); Luciferin 4-monooxygenase (Photinus pyralis), P08659; purified FLuc, Km substrates, luminescence inhibition; Potency, µM (titrated, usually from 57.5 µM), inactives show top-dose activity change, negative = inhibition, usual class: inhibitors; 360,000 compounds, 6.9% hits; AID 588342, 2011;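 further: plate controls were vehicle for no effect and reference inhibitor for full effect; nearly all actives have a fitted effect of over 55% in size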
Target sequence (P08659 whole entry, looked up): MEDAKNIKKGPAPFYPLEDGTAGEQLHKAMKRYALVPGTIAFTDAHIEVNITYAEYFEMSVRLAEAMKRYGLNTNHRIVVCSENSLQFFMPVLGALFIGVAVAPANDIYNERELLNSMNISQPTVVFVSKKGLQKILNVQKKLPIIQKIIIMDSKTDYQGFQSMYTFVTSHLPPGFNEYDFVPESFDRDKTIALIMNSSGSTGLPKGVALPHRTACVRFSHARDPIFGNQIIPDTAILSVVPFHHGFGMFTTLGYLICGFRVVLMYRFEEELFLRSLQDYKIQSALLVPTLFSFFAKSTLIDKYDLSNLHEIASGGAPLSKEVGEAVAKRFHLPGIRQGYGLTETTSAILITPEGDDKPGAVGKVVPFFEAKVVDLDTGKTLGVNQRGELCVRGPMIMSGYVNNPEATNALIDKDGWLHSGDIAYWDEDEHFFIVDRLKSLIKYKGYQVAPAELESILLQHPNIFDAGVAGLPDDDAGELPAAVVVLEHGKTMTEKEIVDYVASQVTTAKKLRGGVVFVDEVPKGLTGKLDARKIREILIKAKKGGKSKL
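Purified P. pyralis luciferase, 10 nM final, with Km-level 10 uM D-luciferin and 10 uM ATP in 50 mM Tris acetate pH 7.5, 10 mM Mg acetate, 0.01% Tween-20, 0.05% BSA; 6-point qHTS titration about 60 µM downward; luminescence read.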
The depositor's hits bear a star; ? = inconclusive; . = not tested or not shown; [ ] = another dose, or the depositor's remark. In the library only some 7.4% were active in any assay of this set; here they are far more common. The call rests on the fitted dose curve; in most records, active means well fitted curve in the direction sought with a large enough effect; inconclusive means small, poorly fitted or top-dose-only effect, or another doubt; inactive means no such curve, though single readings can be large; an effect the other way counts as inactive or inconclusive. Potency means the concentration at half of the fitted maximal effect.

SMILES | Rab9 prom act | p53 reactivator | SMN2 splice enh | ELG1 genotox | NPC1 promoter act | FLuc modulator
O=C(COc1ccccc1F)Nc1ccc2c(c1)OCCO2 | 3.2µM* | . | . | 10µM* | 1.8µM* | 6.7µM*
COc1ccc(-c2nnc(N(C)C(=O)c3ccno3)s2)cc1 | 3.2µM* | ? | 11µM* | ? | ? | 11µM*
CC(C)c1ccc2oc3nc(N)c(C(=O)O)cc3c(=O)c2c1 | 0.5µM* | . | . | . | 0.32µM* | 0.43µM*
Cc1ccc2c(CNCc3cccs3)c(C(=O)O)n(Cc3ccc(F)cc3)c2c1 | . | . | . | . | . | -10%
CCOCCCn1c(SCc2nc3ccccc3s2)nc2ccccc2c1=O | 16% | ? | -109% | -8% | 15% | 17µM*
COc1ccccc1NC(=O)c1ncn(-c2ccccc2)n1 | . | . | 11µM* | . | . | ?
Cc1cccc(-c2nc(C#N)c(N3CCCCCC3)o2)c1 | 18% | ? | ? | 16µM* | 23% | 11µM*
Cc1ccc(N=Nc2c(N)n[nH]c2N)cc1 | 18% | 25% | . | ? | ? | 15µM*
COc1ccccc1C(=O)NC(=S)Nc1cccnc1Cl | 1µM* | 12% | . | 0.82µM* | 1.1µM* | 2.4µM*
O=C(NNC1=C(C(=O)C(F)(F)F)CCC1)c1ccccc1Cl | -15% | ? | 10% | -2% | -5% | 2%
CN(C)c1ccc(C(=O)OCC(=O)c2ccc[nH]2)cc1 | . | ? | . | 16µM* | . | .
O=C(Nc1ccc(Cl)c(Cl)c1)c1ccccc1 | 1.6µM* | ? | . | ? | 3.2µM* | 3.8µM*
CCOc1ccc(CCNC(=O)CCc2cn(Cc3ccc(F)cc3)c3ccccc23)cc1 | . | . | . | . | . | -7%
Cc1cnc(NC(=O)COc2ccccc2)s1 | 2.2µM* | ? | 11µM* | ? | 2µM* | 11µM*
CCCOC(=O)CSc1nnc2ccc3ccccc3n12 | . | . | . | . | . | 9.5µM*
Cc1c(OCc2ccc([N+](=O)[O-])cc2)ccc2c3c(c(=O)oc12)CCC3 | 1µM* | 21% | 5.6µM* | ? | 1.1µM* | ?
Cc1ccc(OCc2nc(-c3ccc(Cl)cc3)n[nH]2)cc1 | 13% | 11% | -23% | 3% | 3% | ?
CCCn1c(-c2ccc(F)cc2)nc2c(N3CCN(CCn4ccnc4)CC3)nc(C)nc21 | . | . | -11% | . | . | .
O=C(COC(=O)C12CC3CC(CC(C3)C1)C2)Nc1ccccc1F | 2% | 24% | -6% | 5% | 0% | 11µM*
Cc1ccc(NC(=O)C2CCN(S(=O)(=O)c3cccnc3)CC2)cc1C | 0% | 9% | . | -5% | -1% | 4%
CC(=O)Nc1ccc(NC(=O)CSC2=NCCS2)cc1 | -8% | 10% | -10% | 1% | 2% | 0%
Cc1cc(/C=N/O)c(C)n1-c1ccc(Br)cc1 | 1% | -10% | 4% | 1% | 1% | -12%
Cc1ccc(-n2ncc3c(N(C)C)ncnc32)cc1Cl | . | . | . | . | . | 0.76µM*
Cn1c(CNc2ccccc2O)nc2ccccc21 | -5% | ? | 15% | 8% | 11% | ?
O=S1(=O)N=C(Nc2nc3c(s2)CCCC3)c2ccccc21 | 1.4µM* | ? | 4µM* | ? | 2.5µM* | 0.85µM*
SMILES | Rab9 prom act | p53 reactivator | SMN2 splice enh | ELG1 genotox | NPC1 promoter act | FLuc modulator
O=C(Nc1cccc(Cl)c1)N1CC2CCCN2c2ccccc21 (stereo not given) | . | . | . | . | . | -8%
CC(C)(C)c1ccc(/C=N/Nc2cccc(C(=O)O)c2)cc1 | 1.1µM* | -1% | 0.1µM* | 0.15µM* | 0.5µM* | 0.17µM*
CCOc1ccc(C(=O)/C=C/Nc2ccc(S(=O)(=O)Nc3onc(C)c3C)cc2)cc1 | 14% | 29% | ? | ? | -1% | 15µM*
Cc1oc(-c2cccc(Cl)c2)nc1CS(=O)(=O)CC(=O)NC(C)CCc1ccccc1 (stereo not given) | . | . | -1% | . | . | -17%
C/C(=N\Nc1nc(C)cc(-c2ccccc2)n1)c1cccc(N)c1 | 0% | -3% | . | -4% | 25% | 3.4µM*
CCCNc1ncnc2c1cnn2-c1ccc(OC)cc1 | 0.4µM* | 4% | -3% | 2% | 0.5µM* | 5.4µM*
N#Cc1ccsc1NC(=O)C1=COCCO1 | -2% | 8% | . | -2% | 0% | -1%
Cc1ccc(C(=O)CSc2cc(C)nc(SCC(=O)c3ccccc3)n2)cc1 | -1% | 0% | . | -22% | -2% | 3%
COc1ccc2nc(C)cc(C(=O)O)c2c1 | -6% | 7% | -6% | 2% | 3% | -2%
O=C(COC(=O)/C=C/c1ccccc1)NCCC1=CCCCC1 | 0% | 11% | -7% | 5% | -2% | 5%
COc1ccccc1C1C(C#N)=C(N)N(N(C)C)C2=C1C(=O)CC(C)(C)C2 (stereo not given) | -1% | -4% | . | -5% | -4% | 1%
Cc1ccc(-c2noc(CN3CCCCC3)n2)cc1 | ? | ? | ? | 13µM* | ? | 19µM*
Cc1nnc(NC(=O)c2ccncc2)s1 | 8% | 1% | -13% | -1% | -1% | -12%
O=C(Nc1nc(-c2nc3ccccc3s2)cs1)c1ccc(S(=O)(=O)N2CCOCC2)cc1 | 4.5µM* | ? | . | -13% | 3.2µM* | ?
C/C(=N\Nc1nc(C)cc(C)n1)c1ccc(N2CCOCC2)cc1 | -13% | 1% | -11% | -7% | -10% | -14%
Cc1cccc(C(=O)N/N=C/c2ccc(OCC(=O)N3CCCCC3)cc2)c1 | 5% | 1% | -5% | 0% | 1% | 15µM*
O=C(NNC1=C(C(=O)C(F)(F)F)CCC1)c1ccccc1O | 26% | 23% | -24% | -24% | 13% | 27µM*
CN(C(=O)CSc1ncnc2scc(-c3ccccc3)c12)C1CCS(=O)(=O)C1 (stereo not given) | -2% | 1% | 8% | 3% | 1% | 0%
COc1cc(NC(=O)c2ccc3c(c2)C(=O)N(CCC(C)C)C3=O)c(C(=O)O)cc1OC | 3% | -16% | . | -2% | -2% | ?
CCCCOc1ccc(-c2nc(/C=N/c3nccs3)c(O)o2)cc1 | -2% | 19% | 4% | 5% | 2% | 9%
CCOC(=O)Nc1cc(C(=O)OC)ccc1C | 0% | -1% | 19% | 10% | 0% | -1%
N#Cc1cnc2sc3ccccc3n2c1=N | ? | ? | 17% | 14µM* | 24% | 24µM*
